Compounds with a hit are over-represented: about 10% of the library has one in this group of screens.
hNpr1 antagonist – blocks ANP-stimulated signaling of human Npr1 receptor; Potency, µM (doses to about 46.3 µM), usual class: inhibitors; P16066; AID 1347048; 76,000 compounds, 1.6% hits; HEK293 hNpr1 GloSensor cGMP, ANP-stimulated luminescence; calls by dose curve; note: nearly all actives have a fitted effect of over 60% in size
Target sequence (P16066 whole entry, looked up): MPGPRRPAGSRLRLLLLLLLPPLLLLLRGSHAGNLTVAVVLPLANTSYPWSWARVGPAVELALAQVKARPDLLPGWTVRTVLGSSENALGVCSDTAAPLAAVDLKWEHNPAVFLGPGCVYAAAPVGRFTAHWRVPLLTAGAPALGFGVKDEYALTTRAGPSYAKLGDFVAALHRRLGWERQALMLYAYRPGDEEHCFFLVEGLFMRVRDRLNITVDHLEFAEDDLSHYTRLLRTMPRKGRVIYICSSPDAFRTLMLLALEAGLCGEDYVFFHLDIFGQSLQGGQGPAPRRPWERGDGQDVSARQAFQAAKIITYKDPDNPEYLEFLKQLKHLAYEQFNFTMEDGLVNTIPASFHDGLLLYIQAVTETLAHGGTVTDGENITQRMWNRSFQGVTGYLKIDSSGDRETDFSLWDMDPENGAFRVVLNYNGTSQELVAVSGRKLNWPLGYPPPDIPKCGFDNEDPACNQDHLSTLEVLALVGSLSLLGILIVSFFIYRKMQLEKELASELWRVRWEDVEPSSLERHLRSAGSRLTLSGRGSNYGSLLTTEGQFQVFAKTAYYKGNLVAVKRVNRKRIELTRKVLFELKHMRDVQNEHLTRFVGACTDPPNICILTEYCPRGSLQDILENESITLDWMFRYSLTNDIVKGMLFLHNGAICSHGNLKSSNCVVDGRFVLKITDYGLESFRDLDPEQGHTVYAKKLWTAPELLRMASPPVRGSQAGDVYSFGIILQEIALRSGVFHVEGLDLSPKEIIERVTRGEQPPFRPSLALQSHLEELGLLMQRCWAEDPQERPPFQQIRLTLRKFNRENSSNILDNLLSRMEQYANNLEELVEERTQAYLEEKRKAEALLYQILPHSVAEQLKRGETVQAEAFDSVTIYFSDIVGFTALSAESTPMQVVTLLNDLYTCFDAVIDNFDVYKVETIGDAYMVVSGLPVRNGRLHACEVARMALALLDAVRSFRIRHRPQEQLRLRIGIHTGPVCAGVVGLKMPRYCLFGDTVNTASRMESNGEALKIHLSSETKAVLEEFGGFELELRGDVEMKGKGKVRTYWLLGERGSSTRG
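Compound pre-incubated 30 min at room temperature on GloSensor-loaded HEK293 cells stably carrying hNpr1 and the pGS-40F cGMP biosensor. Stimulation uses hNppA at 0.1 nM final; luminescence is taken at baseline and 20 min post-agonist.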
Luciferase inh – blocks purified firefly luciferase enzyme activity. P08659. purified P. pyralis luciferase, luminescence, biochemical. Potency, µM (series often up to 115 µM), usual class: inhibitors. 76,000 compounds, 2.5% hits. AID 1347043; note: nearly all actives have a fitted effect of over 65% in size
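Purified 10nM P. pyralis luciferase with 10uM D-luciferin and 10uM ATP in 50mM Tris acetate pH 7.5, 10mM Mg acetate, 0.01% Tween-20, 0.05% BSA. qHTS titration; luminescence read by CCD imager.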
HEK293 tox – cytotoxic compounds in HEK 293 cells; HEK 293 viability, ATP luminescence (CellTiter-Glo), 48-72 h; Potency, µM (titrated, usually from 115 µM), actives largely listed as inhibitors; 94,000 compounds, 6.6% hits; AID 1345083; note: nearly all actives have a fitted effect of over 60% in size
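CellTiter-Glo luminescence (cellular ATP) was read after 48 or 72 hr of compound exposure at 37 degree Celsius. Cells were HEK 293 plated at 250 cells/well.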
GPT2 inhibitor – blocks human glutamate pyruvate transaminase 2; Q8TD30; Recombinant GPT2, coupled pyruvate oxidase/HRP Amplex Red fluorescence; Potency, µM (titrated, usually from 57.7 µM), actives largely listed as inhibitors; 100,000 compounds, 0.25% hits; note: nearly all actives have a fitted effect of over 60% in size
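Fluorescence read-out: pyruvate from GPT2 turnover coupled to pyruvate oxidase, HRP and Amplex Red (0.2mM ThPP, 0.2U/mL PO and HRP, 50uM Amplex final). Substrates 250uM a-KG, 2mM L-alanine; enzyme 10ng/uL; 30 min RT.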
3T3 cytotox – cytotoxic compounds in NIH 3T3 cells. NIH 3T3 viability, CellTiter-Glo ATP luminescence, 48-72 h. Potency, µM (series often up to 96.7 µM), most hits filed as inhibitors. 94,000 compounds, 4.3% hits. AID 1345082; note: nearly all actives have a fitted effect of over 55% in size
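ATP-dependent luminescence (CellTiter-Glo) served as the viability signal for NIH 3T3 cells treated with compound for 48 or 72 hr at 37 °C.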
A number is an active result; . = inactive; ? = inconclusive; / = not tested or not shown; [ ] = another dose, or the depositor's remark. Unless noted, calls come from the whole dose curve; as a rule, active = well fitted curve in the direction sought with a large enough effect; inconclusive = small, poorly fitted or top-dose-only effect, or another doubt; inactive = no such curve, though single readings can be large; an effect the other way counts as inactive or inconclusive.

SMILES	hNpr1 antagonist	Luciferase inh	HEK293 tox	GPT2 inhibitor	3T3 cytotox
Cc1ccc(C(=O)NC2CCCN(c3cc(-c4ccc(Cl)cc4)[nH]n3)C2)cn1 (stereo not given)	.	?	28.2µM	?	?
Cc1noc(C)c1S(=O)(=O)N(C)C1CCCc2ccccc21 (stereo not given)	.	.	?	.	.
COC(=O)[C@@H]1Cc2c([nH]c3ccccc23)[C@H]2C[C@@H](NCCNC(C)=O)C[C@@H](c3ccc(C(F)(F)F)cc3)N21	.	.	25µM	?	20µM
COC(=O)N1CCC(C(=O)N2CCC(c3nc4ncccc4[nH]3)CC2)C1 (stereo not given)	/	/	35µM	.	?
COc1cc(F)ccc1-c1cnc2n[nH]c(-c3ccc4c(c3)OCO4)c2n1	.	.	?	.	25.1µM
CC(C)c1ccc(CN2C[C@@H]3[C@H](C2)N(CCOc2ccccc2)C(=O)C(C)(C)[S+]3(=O)[O-])cc1	.	.	?	.	?
COc1ccccc1Cn1c(=O)c(C(=O)NCCc2ccc(Cl)cc2)nc2cccnc21	/	/	?	.	?
O=C([C@@H]1CCCN1c1nccc(Nc2ccccc2Cl)n1)N1CCN(Cc2ccccc2)CC1	/	/	?	.	44.7µM
CC(C)(C)c1cnc([C@@H]2COCCN2Cc2ccc(C(=O)O)cc2)[nH]1	.	.	.	?	?
Cn1ncc2c(N[C@@H](Cc3ccccc3)C(N)=O)nc(-c3ccncc3)nc21	.	.	32µM	?	?
COCc1cc(C[C@@H]2C[C@H](NCc3ccccc3O)C2(C)C)no1	.	.	.	.	.
O=C(Nc1ccccc1)N1CCC(Oc2ccccc2-c2nc(-c3ccccc3)no2)C1 (stereo not given)	.	?	25µM	.	32µM
Fc1ccccc1-c1noc(-c2ncn3c2COC(c2ccccc2Cl)C3)n1 (stereo not given)	.	16µM	?	.	?
CCOCCNC(=O)c1cc(-c2ccc(Cl)cc2Cl)nc2c1cnn2C	/	/	?	.	?
Cn1c2c(c3cc(F)ccc31)CN(C(=O)Nc1ccc(F)c(Cl)c1)CC2	?	?	31.6µM	.	12.6µM
O=C(c1ccccc1)N1CCCC1C(=O)N1CCCC1c1nc2ccncc2[nH]1 (stereo not given)	/	/	.	.	.
O=C(NCc1ccccc1)c1nc2c(o1)CCN(Cc1c(F)cccc1F)CC2	.	.	.	.	?
O=C(C1CCCN1C(=O)c1ccccc1)N1CCC(c2nc3ncccc3[nH]2)CC1 (stereo not given)	/	/	.	.	.
CN(C)c1ccc(NC(=O)c2cc(-c3ccccc3C(F)(F)F)nc3c2cnn3C)cc1	/	/	25µM	/	?
O=C(Nc1cccc(F)c1)N1CCc2c(c3ccccc3n2CC2CC2)C1	.	.	44.7µM	?	25.1µM
O=c1c2c3c(nn2ccn1Cc1cc(F)ccc1F)CCCC3	.	.	?	.	?
COC(=O)[C@@H]1Cc2ncn(C(C)C)c2CN1S(=O)(=O)Cc1ccccc1	.	.	.	?	.
CC1=C(C(=O)OC(C)C)C(c2ccc([N+](=O)[O-])cc2)N2C(CC(=O)N3CCCC3)=CSC2=N1 (stereo not given)	?	.	?	.	.
COc1ccc(CC(=O)N2CCN(c3nccc(Nc4ccc(OC)cc4)n3)CC2)cc1	/	/	?	.	.
O=S(=O)(c1ccccc1F)N1CCC(CCc2nc(C3CCOCC3)no2)CC1	/	/	45µM	.	?
SMILES	hNpr1 antagonist	Luciferase inh	HEK293 tox	GPT2 inhibitor	3T3 cytotox
O=C(NC1CCCN(c2cc(-c3ccc(F)cc3)[nH]n2)C1)c1cccc(Br)c1 (stereo not given)	.	.	31.6µM	.	?
COCCNC(=O)c1cc(-c2cccc(C(F)(F)F)c2)c2cccn2n1	/	/	32µM	.	?
COc1ccc(OC)c(NC(=O)c2ccc3c(c2)C(O)CCCCCN3C)c1 (stereo not given)	?	.	?	.	?
Cn1ccc2c(C(=O)NCc3cccnc3)nc(-c3ccccc3)cc21	?	.	?	.	?
CC(C)CCC(=O)NC1CCN(c2cnn(CC3CC3)c(=O)c2)CC1	.	.	?	.	.
CC1=C[C@@H](CNCCN2CCOCC2)[C@H](C(C)C)C[C@H]1Cc1nnc(-c2ccc(C)cc2)o1	.	.	40µM	.	35µM
COc1ccccc1Nc1ccnc(N2CCCC2C(=O)NC2CC2)n1 (stereo not given)	/	/	.	.	.
NC(=O)Cc1c[nH]c2ncc(-c3ccc(Cl)cc3)cc12	.	79µM	?	.	?
Fc1ccc(-c2ccc3ncc(Nc4ncccn4)n3n2)cc1	.	.	.	.	?
CN(C)c1nccnc1OC1CCN(C(=O)C2CCOCC2)C1 (stereo not given)	.	.	.	.	.
CCc1nncn1C1CCN(S(=O)(=O)c2ccc(OC)c(Cl)c2)CC1	.	.	?	.	.
CCc1ccc(N2CC(c3noc(-c4cccc(OC)c4OC)n3)CC2=O)cc1 (stereo not given)	.	.	79µM	.	28µM
CN(C(=O)C1CC1)C1CCCc2ccccc21 (stereo not given)	.	.	?	.	?
CN1c2cc(C(=O)Nc3cccc(Cl)c3)ccc2C(=O)N2CCCCC21 (stereo not given)	.	14.1µM	?	.	?
Cc1csc(NC(=O)c2nc3c(o2)CCN(Cc2cc(F)ccc2F)CC3)n1	.	28µM	?	.	?
O=C(c1cc(-c2cc(Cl)cc(Cl)c2)c2cccn2n1)N1CCN(Cc2ccccc2)CC1	/	/	?	.	?
CC[C@H]1CN(C(=O)c2ccc(F)cc2)CC[C@H]1CC(=O)Nc1nccs1	.	.	?	.	?
Cn1ccnc1CN1CCC2(CC1)COCCN2C(=O)OCc1ccccc1	.	.	?	.	?
CSc1ccc(-c2cccc(C(=O)NCCNC(=O)c3ccccc3C)c2)cc1	/	/	25µM	.	.
COc1ccc(Nc2ccnc(N3CCN(C(=O)c4ccccc4F)CC3)n2)cc1	/	/	?	.	35µM
CCNC(=O)c1cccc2c1CCN2C(=O)Nc1ccc(C)cc1	2.24µM	0.282µM	?	.	?
COc1ccc(C(=O)N2CCC3(CC2)C(OC)C(=O)N3c2cccc(F)c2)cn1 (stereo not given)	.	.	.	.	.
O=C(CCCN1CCN(c2ccc(F)cc2)CC1)NC1c2ccccc2CSc2ccccc21 (stereo not given)	/	/	/	1.2µM	/
Cc1noc(-c2ccc(OC3CN(C(=O)CC4CCCC4)C3)cc2)n1	?	.	32µM	.	?
